Reference: paper PMC5540273 (PLoS ONE, 2017)

Test system: RIPK1
Details: concentration: 1 μM, replicates: in singlicate; n = 1
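Further: KINOMEscan kinase panel screen.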

Row | Compound | %Inh
1 | COCCOCCOc1cc2ncc3c4ccc(C#N)cc4[nH]c3c2cc1OC | 20%
2 | CCn1c(-c2nonc2N)nc2c(C#CC(C)(C)O)ncc(OCCCCN)c21.O=C(O)C(F)(F)F.O=C(O)C(F)(F)F [GSK507274] | 0%
3 | Cn1cc(-c2[nH]c3cc(NC(=O)[C@H](N)C4CCCCC4)cc4c3c2C=NNC4=O)cn1 | 0%
4 | COc1cc(Nc2ncc3c(C)nc(-c4cc5ccccc5[nH]4)n3n2)cc(OC)c1OC [GW869516] | 26%
5 | COc1ccc(Nc2nccc(NCCNC(=O)c3cc4ccccc4s3)n2)cc1 [GSK1379896] | 0%
6 | Cl.Cl.NCC(C(=O)Nc1cc(Br)c(-c2ccnc3[nH]ccc23)s1)c1ccccc1 (stereo not shown) [GSK1269851] | 0%
7 | Cc1ccc(C)c(NC(=O)NC2CCN(c3ccnc(Nc4ccc(F)cc4)n3)C2)c1 (stereo not shown) [GSK1379720] | 0%
8 | CN1CCN(CCCNc2nccc(-c3c(-c4ccc(F)cc4)nn4cc(C(F)(F)F)ccc34)n2)CC1 [GW621581] | 0%
9 | O=C(Nc1cccc(-c2nn3ccccc3c2-c2ccnc(Nc3cccc(F)c3)n2)c1)c1c(F)ccc(F)c1Cl [GSK357952] | 0%
10 | Nc1ncc(-c2cccnc2)c2scc(-c3ccc4c(c3)CCN4C(=O)Cc3ccccc3)c12 [GSK683281] | 100%
11 | Cc1cccc(Nc2nc(N[C@H]3CCNC3)ncc2C(N)=O)c1.Cl [GSK2197149] | 0%
12 | Cc1ccc(C(=O)N2CC[C@@H](O)C2)cc1-n1c(C)cc(OCc2ccc(F)cc2F)c(Br)c1=O | 0%
13 | Cl.c1ccc(-c2ccc3c(Nc4ccc5[nH]ccc5c4)ccnc3c2)nc1 [GW440138] | 0%
14 | Cl.NC(=O)c1cccc(Nc2nccc(Nc3ccc(Oc4c(Cl)cccc4Cl)c(Cl)c3)n2)c1 [GW659009] | 0%
15 | CSc1cccc2c(-c3ccncn3)c(-c3ccc(F)cc3)nn12 [GW514786] | 0%
16 | Cl.Cl.NCC(NCc1ccc(-c2ccnc3[nH]ccc23)s1)c1ccccc1 (stereo not shown) [GSK1321565] | 2%
17 | COC(=O)Nc1nc2ccc(Oc3ccc(NC(=O)Nc4cc(C(F)(F)F)ccc4F)cc3)cc2n1C.Cl [GW692089] | 39%
18 | O=C(Nc1n[nH]c2cc(-c3ccoc3)ccc12)C1CC1 [SB-738481] | 28%
19 | Fc1ccc(-c2ncn(C3CCNCC3)c2-c2ccnc(Oc3ccc(-c4ccccc4)cc3)n2)cc1 [SB-245391] | 0%

Row | Compound | %Inh
20 | Cn1cc(-c2ccc3c(c2)CCN3C(=O)Cc2cccc(Cl)c2)c2c(N)ncnc21 [GSK2606590] | 100%
21 | Cc1ccc(S(=O)(=O)Nc2ccc(Nc3nccc(Nc4cccc5[nH]ncc45)n3)cc2)cc1 [GSK581271] | 5%
22 | O=C(O)C(F)(F)F.O=C(O)C(F)(F)F.O=c1[nH]ccc2nc(N[C@@H]3CCCNC3)nc(Nc3ccc(S(=O)(=O)N4CCOCC4)cc3)c12 [GSK2177277] | 0%
23 | C[C@@H](Oc1cc(-n2cnc3cc(-c4ccnc(NCCS(C)(=O)=O)c4)ccc32)sc1C(N)=O)c1ccccc1Cl [GSK907232] | 45%
24 | c1ccc(-c2cnc3nccnn23)cc1 [AH20685] | 0%
25 | CCCCc1nn2ncccc2c1-c1ccnc(Nc2ccc(N3CCN(C)CC3)cc2)n1 [GW684941] | 22%
26 | Cc1occc1-c1ncc(OC[C@@H](N)Cc2c[nH]c3ccccc23)cc1-c1ccc2[nH]nc(C)c2c1.O=C(O)C(F)(F)F [GSK682037] | 0%
27 | Oc1cc(Nc2ccnc3cc(I)ccc23)ccc1F [GW552771] | 0%
28 | Cc1ccc(C(=O)Nc2ccc(Nc3ccnc4cc(-c5nccs5)ccc34)cc2O)cc1.Cl [GW494702] | 0%
29 | c1ccc(-c2n[nH]cc2Nc2ccnc3ccccc23)nc1 [GW694077] | 0%
30 | C[C@@H]1CC[C@@H](C(=O)Nc2ccccc2)CN1c1cc(-c2ccc3c(N)n[nH]c3c2)nc(N)n1 [GSK2286062] | 31%
31 | CN(C)S(=O)(=O)c1cc(-c2ccc3nccc(-c4cccc(S(N)(=O)=O)c4)c3c2)cnc1N [GSK1669921] | 4%
32 | CCS(=O)(=O)c1ccc(OC)c(Nc2nccc(-c3c(-c4cccc(NC(=O)c5c(F)cccc5F)c4)nn4ncccc34)n2)c1 [GSK326180] | 0%
33 | COc1cccc(C2=C(Nc3ccc(Cl)c(C(=O)O)c3)C(=O)NC2=O)c1 [SB-390769] | 0%
34 | COc1cccc(NC(=O)NC2CCN(c3ccnc(Nc4cc(OC)c(OC)c(OC)c4)n3)C2)c1 (stereo not shown) [GSK1379763] | 6%
35 | Cn1cc(-c2ccc3c(c2)CCN3C(=O)Cc2cccc(F)c2)c2c(N)ncnc21 [GSK2603358] | 99.7%
36 | CC(=O)N1CCN(c2ccc(Nc3nccc(-c4sc(C(C)C)nc4-c4cccc(NS(=O)(=O)c5cccc(Cl)c5)c4)n3)cn2)CC1 [GSK1660437] | 0%
37 | CN(C)Cc1ccc(-c2ccc3c(Nc4ccc(Oc5ccccn5)cc4)ccnc3c2)o1 [GW567148] | 0%
